# According to the supplement of paper PMC4466140:
# B1: unnamed (peptide)
# chain: VLRFLGFPLPIFEKG
# B2: unnamed (peptide)
# chain: SKSRLLIELPEGFFT
# B3: unnamed (peptide)
# chain: ILARAILTIPRVLDK
# B4: unnamed (peptide)
# chain: FFRRSELYLPNSSKA
# Target: AgAbp1
# Test: SPOT peptide array binding signal intensity (averaged, normalized) (arbitrary units (background-subtracted, floor 0; scale differs between SH3 domains)); higher = stronger binding of the SH3 domain to the peptide
# In short: (§1)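 Four yeast species supplied the SH3 domains, which were expressed as GST fusions in E. coli BL21(DE3) and purified on glutathione Sepharose. Incubation with cellulose membranes carrying synthetic 15-mer peptides, cysteines exchanged for serines, ran overnight at 4°C at 10 μg/ml in TBS-based blocking buffer. Binding signal is reported as normalized, background-subtracted spot intensity averaged over replicates, in arbitrary units not shared between domains.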
row,Binder,SPOT peptide array binding signal intensity
1,B1,2
2,B2,2
3,B3,2

# Target: AgBbc1
# Test: as above
# In short: as §1
row,Binder,SPOT peptide array binding signal intensity
1,B1,≤ 0
2,B2,0.5
3,B3,50

# Target: AgBem1-D1
# Test: as above
# In short: as §1
row,Binder,SPOT peptide array binding signal intensity
1,B1,24.5
2,B2,≤ 0
3,B3,162

# Target: AgBzz1-D1
# Test: as above
# In short: as §1
row,Binder,SPOT peptide array binding signal intensity
1,B1,15
2,B2,59
3,B3,107

# Target: AgBzz1-D2
# Test: as above
# In short: as §1
row,Binder,SPOT peptide array binding signal intensity
1,B1,≤ 0
2,B2,78
3,B3,121

# Target: AgCyk3
# Test: as above
# In short: as §1
row,Binder,SPOT peptide array binding signal intensity
1,B1,≤ 0
2,B2,1
3,B3,11

# Target: AgFus1
# Test: as above
# In short: as §1
row,Binder,SPOT peptide array binding signal intensity
1,B1,393
2,B2,322
3,B3,1100

# Target: AgHof1
# Test: as above
# In short: as §1
row,Binder,SPOT peptide array binding signal intensity
1,B1,9
2,B2,18.5
3,B3,34.5

# Target: AgHse1
# Test: as above
# In short: as §1
row,Binder,SPOT peptide array binding signal intensity
1,B1,845
2,B2,16
3,B3,500

# Target: AgLsb1
# Test: as above
# In short: as §1
row,Binder,SPOT peptide array binding signal intensity
1,B1,7.75
2,B2,≤ 0
3,B3,1.5

# Target: AgLsb4
# Test: as above
# In short: as §1
row,Binder,SPOT peptide array binding signal intensity
1,B1,36
2,B2,46
3,B3,1390

# Target: AgMyo5
# Test: as above
# In short: as §1
row,Binder,SPOT peptide array binding signal intensity
1,B1,0.5
2,B2,≤ 0
3,B3,1

# Target: AgNbp2
# Test: as above
# In short: as §1
row,Binder,SPOT peptide array binding signal intensity
1,B1,≤ 0
2,B2,≤ 0
3,B3,279

# Target: AgRvs167
# Test: as above
# In short: as §1
row,Binder,SPOT peptide array binding signal intensity
1,B1,1.67
2,B2,0.5
3,B3,12

# Target: AgSho1
# Test: as above
# In short: as §1
row,Binder,SPOT peptide array binding signal intensity
1,B1,31
2,B2,≤ 0
3,B3,516

# Target: AgSla1-D1-D2
# Test: as above
# In short: as §1
row,Binder,SPOT peptide array binding signal intensity
1,B1,3
2,B2,67
3,B3,58

# Target: AgSla1-D3
# Test: as above
# In short: as §1
row,Binder,SPOT peptide array binding signal intensity
1,B1,2
2,B2,0.25
3,B3,12

# Target: CaAbp1-D1
# Test: as above
# In short: as §1
row,Binder,SPOT peptide array binding signal intensity
1,B1,4
2,B2,≤ 0
3,B3,30

# Target: CaAbp1-D2
# Test: as above
# In short: as §1
row,Binder,SPOT peptide array binding signal intensity
1,B1,3.5
2,B2,≤ 0
3,B3,20

# Target: CaBbc1
# Test: as above
# In short: as §1
row,Binder,SPOT peptide array binding signal intensity
1,B1,≤ 0
2,B2,19.5
3,B3,68.5

# Target: CaBem1-D1
# Test: as above
# In short: as §1
row,Binder,SPOT peptide array binding signal intensity
1,B1,≤ 0
2,B2,8.5
3,B3,33.5

# Target: CaBzz1-D1
# Test: as above
# In short: as §1
row,Binder,SPOT peptide array binding signal intensity
1,B1,≤ 0
2,B2,82.5
3,B3,625

# Target: CaBzz1-D2
# Test: as above
# In short: as §1
row,Binder,SPOT peptide array binding signal intensity
1,B1,0.25
2,B2,18.8
3,B3,247

# Target: CaCyk3
# Test: as above
# In short: as §1
row,Binder,SPOT peptide array binding signal intensity
1,B1,≤ 0
2,B2,≤ 0
3,B3,35

# Target: CaFus1
# Test: as above
# In short: as §1
row,Binder,SPOT peptide array binding signal intensity
1,B1,3750
2,B2,1020
3,B3,1530

# Target: CaHof1
# Test: as above
# In short: as §1
row,Binder,SPOT peptide array binding signal intensity
1,B1,≤ 0
2,B2,≤ 0
3,B3,2.25

# Target: CaHse1
# Test: as above
# In short: as §1
row,Binder,SPOT peptide array binding signal intensity
1,B1,35.8
2,B2,5.25
3,B3,130

# Target: CaLsb1
# Test: as above
# In short: as §1
row,Binder,SPOT peptide array binding signal intensity
1,B1,1
2,B2,≤ 0
3,B3,2.25

# Target: CaLsb4
# Test: as above
# In short: as §1
row,Binder,SPOT peptide array binding signal intensity
1,B1,≤ 0
2,B2,≤ 0
3,B3,62.5

# Target: CaMyo5
# Test: as above
# In short: as §1
row,Binder,SPOT peptide array binding signal intensity
1,B1,≤ 0
2,B2,117
3,B3,12.5

# Target: CaNbp2
# Test: as above
# In short: as §1
row,Binder,SPOT peptide array binding signal intensity
1,B2,34.5
2,B3,290

# Target: CaRvs167
# Test: as above
# In short: as §1
row,Binder,SPOT peptide array binding signal intensity
1,B2,1.83
2,B3,99.3

# Target: CaRvs167-3
# Test: as above
# In short: as §1
row,Binder,SPOT peptide array binding signal intensity
1,B2,51.8
2,B3,854

# Target: CaSho1
# Test: as above
# In short: as §1
row,Binder,SPOT peptide array binding signal intensity
1,B2,56.5
2,B3,1420

# Target: CaSla1-D1-D2
# Test: as above
# In short: as §1
row,Binder,SPOT peptide array binding signal intensity
1,B2,≤ 0
2,B3,15

# Target: CaSla1-D3
# Test: as above
# In short: as §1
row,Binder,SPOT peptide array binding signal intensity
1,B2,22
2,B3,118

# Target: ScAbp1
# Test: as above
# In short: as §1
row,Binder,SPOT peptide array binding signal intensity
1,B2,≤ 0
2,B3,6

# Target: ScBbc1
# Test: as above
# In short: as §1
row,Binder,SPOT peptide array binding signal intensity
1,B2,1
2,B3,3.5

# Target: ScBem1-D1
# Test: as above
# In short: as §1
row,Binder,SPOT peptide array binding signal intensity
1,B2,11.5
2,B3,8

# Target: ScBzz1-D1
# Test: as above
# In short: as §1
row,Binder,SPOT peptide array binding signal intensity
1,B2,75.5
2,B3,41.5

# Target: ScBzz1-D2
# Test: as above
# In short: as §1
row,Binder,SPOT peptide array binding signal intensity
1,B2,125
2,B3,299

# Target: ScCyk3
# Test: as above
# In short: as §1
row,Binder,SPOT peptide array binding signal intensity
1,B2,7
2,B3,70

# Target: ScFus1
# Test: as above
# In short: as §1
row,Binder,SPOT peptide array binding signal intensity
1,B2,317
2,B3,1530

# Target: ScHof1
# Test: as above
# In short: as §1
row,Binder,SPOT peptide array binding signal intensity
1,B2,1.5
2,B3,0.5

# Target: ScHse1
# Test: as above
# In short: as §1
row,Binder,SPOT peptide array binding signal intensity
1,B2,89
2,B3,1470

# Target: ScLsb1
# Test: as above
# In short: as §1
row,Binder,SPOT peptide array binding signal intensity
1,B2,≤ 0
2,B3,11.5

# Target: ScLsb2
# Test: as above
# In short: as §1
row,Binder,SPOT peptide array binding signal intensity
1,B2,≤ 0
2,B3,55

# Target: ScLsb3
# Test: as above
# In short: as §1
row,Binder,SPOT peptide array binding signal intensity
1,B2,≤ 0
2,B3,117

# Target: ScLsb4
# Test: as above
# In short: as §1
row,Binder,SPOT peptide array binding signal intensity
1,B2,≤ 0
2,B3,5

# Target: ScMyo3
# Test: as above
# In short: as §1
row,Binder,SPOT peptide array binding signal intensity
1,B2,1
2,B3,≤ 0

# Target: ScMyo5
# Test: as above
# In short: as §1
row,Binder,SPOT peptide array binding signal intensity
1,B2,0.5
2,B3,≤ 0

# Target: ScNbp2
# Test: as above
# In short: as §1
row,Binder,SPOT peptide array binding signal intensity
1,B2,≤ 0
2,B3,305

# Target: ScPex13
# Test: as above
# In short: as §1
row,Binder,SPOT peptide array binding signal intensity
1,B2,≤ 0
2,B3,59.2

# Target: ScRvs167
# Test: as above
# In short: as §1
row,Binder,SPOT peptide array binding signal intensity
1,B2,0.667
2,B3,4.83

# Target: ScSho1
# Test: as above
# In short: as §1
row,Binder,SPOT peptide array binding signal intensity
1,B2,145
2,B3,1560

# Target: ScSla1-D1-D2
# Test: as above
# In short: as §1
row,Binder,SPOT peptide array binding signal intensity
1,B2,≤ 0
2,B3,145

# Target: ScSla1-D3
# Test: as above
# In short: as §1
row,Binder,SPOT peptide array binding signal intensity
1,B2,15
2,B3,18

# Target: SpAbp1-D1
# Test: as above
# In short: as §1
row,Binder,SPOT peptide array binding signal intensity
1,B2,≤ 0
2,B3,7.5

# Target: SpBbc1
# Test: as above
# In short: as §1
row,Binder,SPOT peptide array binding signal intensity
1,B2,≤ 0
2,B3,56.5

# Target: SpBzz1-D1
# Test: as above
# In short: as §1
row,Binder,SPOT peptide array binding signal intensity
1,B2,68.5
2,B3,553

# Target: SpBzz1-D2
# Test: as above
# In short: as §1
row,Binder,SPOT peptide array binding signal intensity
1,B2,0.25
2,B3,1.5
3,B4,≤ 0

# Target: SpCyk3
# Test: as above
# In short: as §1
row,Binder,SPOT peptide array binding signal intensity
1,B2,1
2,B3,8.5
3,B4,≤ 0

# Target: SpHof1
# Test: as above
# In short: as §1
row,Binder,SPOT peptide array binding signal intensity
1,B2,204
2,B3,82.2
3,B4,65.2

# Target: SpHof1-2
# Test: as above
# In short: as §1
row,Binder,SPOT peptide array binding signal intensity
1,B2,13.5
2,B3,8.5
3,B4,6.75

# Target: SpHof1-3
# Test: as above
# In short: as §1
row,Binder,SPOT peptide array binding signal intensity
1,B2,7.5
2,B3,158
3,B4,455

# Target: SpHse1
# Test: as above
# In short: as §1
row,Binder,SPOT peptide array binding signal intensity
1,B2,45.5
2,B3,613
3,B4,552

# Target: SpLsb1
# Test: as above
# In short: as §1
row,Binder,SPOT peptide array binding signal intensity
1,B2,≤ 0
2,B3,2.25
3,B4,0.75

# Target: SpLsb4
# Test: as above
# In short: as §1
row,Binder,SPOT peptide array binding signal intensity
1,B2,≤ 0
2,B3,42
3,B4,7

# Target: SpMyo1
# Test: as above
# In short: as §1
row,Binder,SPOT peptide array binding signal intensity
1,B2,0.5
2,B3,1.5
3,B4,9

# Target: SpNbp2
# Test: as above
# In short: as §1
row,Binder,SPOT peptide array binding signal intensity
1,B2,≤ 0
2,B3,207
3,B4,3

# Target: SpPex13
# Test: as above
# In short: as §1
row,Binder,SPOT peptide array binding signal intensity
1,B2,≤ 0
2,B3,131
3,B4,10

# Target: SpRvs167
# Test: as above
# In short: as §1
row,Binder,SPOT peptide array binding signal intensity
1,B2,2
2,B3,39.2
3,B4,6.67

# Target: SpSla1-D1-D2
# Test: as above
# In short: as §1
row,Binder,SPOT peptide array binding signal intensity
1,B2,≤ 0
2,B3,≤ 0
3,B4,≤ 0

# Target: SpSla1-D3
# Test: as above
# In short: as §1
row,Binder,SPOT peptide array binding signal intensity
1,B2,≤ 0
2,B3,10
3,B4,35
